Screens from PubChem BioAssay.
Hits are enriched below; roughly 19% of the tested compounds scored in any of these assays.
DT40 TDP1 no CPT – qHTS for Inhibitors of human tyrosyl-DNA phosphodiesterase 1 (TDP1): qHTS in cells in absence of CPT. DT40 Tdp1-/- hTDP1 cells, no CPT, ATP luminescence, 48 h. Potency, µM (doses to about 46.2 µM), actives largely listed as inhibitors. 15% of 420,000 active. AID 686978, 2013; further: nearly all actives have a fitted effect of over 55% in size
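Growth kinetics read by CellTiter-Glo luminescence after ≥48 hr at 37 °C. Cells: DT40 Tdp1-/- stably carrying human TDP1, 400 per well, compound exposure in the absence of CPT (DMSO vehicle).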
DT40 TDP1 CPT – qHTS for Inhibitors of human tyrosyl-DNA phosphodiesterase 1 (TDP1): qHTS in cells in presence of CPT | chicken DT40 Tdp1-/-;hTDP1 cells + 20 nM CPT, ATP luminescence, 48 h | Potency, µM (doses to about 46.2 µM), usual class: inhibitors | 12% of 420,000 active | AID 686979, 2013; further: nearly all actives have a fitted effect of over 55% in size
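Chicken DT40 Tdp1-/- cells complemented with human TDP1, 400 cells/well, exposed to compounds plus 20 nM camptothecin for at least 48 h at 37 C; viability read as ATP content by CellTiter-Glo luminescence.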
RORg inh – qHTS for inhibitors of ROR gamma transcriptional activity. 5.4% of 310,000 active. Drosophila S2 Gal4-RORgamma UAS-luciferase reporter, 20 h. Potency, µM (doses to about 53.6 µM), usual class: inhibitors. Nuclear receptor ROR-gamma (Mus musculus), P51450; further: nearly all actives have a fitted effect of over 60% in size
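In this cell-based reporter format, copper sulfate (700 uM final) drives Gal4–ROR gamma fusion expression from a metallothionein promoter in Drosophila Schneider cells; compounds preincubated 1 hr, reporter read after 20 hr at ambient temperature.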
TDP1 block – qHTS Assay for Inhibitors of Tyrosyl-DNA Phosphodiesterase (TDP1); Tyrosyl-DNA phosphodiesterase 1 (Homo sapiens), Q9NUW8; recombinant TDP1, AlphaScreen DNA substrate cleavage; Potency, µM (titrated, usually from 130 µM), most hits filed as inhibitors; 0.28% of 350,000 active; AID 485290, 2010; further: nearly all actives have a fitted effect of over 40% in size
Target sequence (Q9NUW8 whole entry, looked up): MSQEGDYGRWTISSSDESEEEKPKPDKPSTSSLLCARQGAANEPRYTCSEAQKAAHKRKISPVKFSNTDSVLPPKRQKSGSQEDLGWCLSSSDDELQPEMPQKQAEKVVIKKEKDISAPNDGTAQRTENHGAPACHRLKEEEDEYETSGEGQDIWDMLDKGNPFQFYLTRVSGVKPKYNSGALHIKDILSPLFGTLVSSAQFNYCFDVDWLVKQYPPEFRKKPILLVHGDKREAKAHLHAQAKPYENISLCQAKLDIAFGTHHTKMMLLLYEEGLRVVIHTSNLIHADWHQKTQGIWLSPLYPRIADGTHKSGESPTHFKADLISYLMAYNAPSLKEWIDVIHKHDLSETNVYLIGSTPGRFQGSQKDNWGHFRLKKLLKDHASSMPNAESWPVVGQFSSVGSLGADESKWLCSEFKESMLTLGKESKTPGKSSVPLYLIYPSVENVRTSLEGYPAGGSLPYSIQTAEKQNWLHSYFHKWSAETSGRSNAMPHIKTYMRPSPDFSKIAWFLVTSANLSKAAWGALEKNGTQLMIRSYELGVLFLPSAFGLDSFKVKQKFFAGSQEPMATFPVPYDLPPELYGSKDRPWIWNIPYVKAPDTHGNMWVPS
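Signal: AlphaScreen proximity between streptavidin donor and anti-FITC acceptor beads on intact substrate. Reaction: Tdp1 1 nM, substrate 15 nM final, 5 min RT after 15 min compound preincubation.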
Gal4-VP16 FLuc – VP16 counterscreen qHTS for inhibitors of ROR gamma transcriptional activity. Drosophila S2 Gal4-VP16 UAS-luciferase, luminescence, 20 h. Potency, µM (series often up to 53.6 µM), most hits filed as inhibitors. 3.5% of 310,000 active;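 further: Gal4-VP16 expression switched on by copper sulfate through the metallothionein promoter; nearly all actives have a fitted effect of over 50% in size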
Each line names hits and unclear results; the compound was inactive in the other large screens. The call rests on the fitted dose curve; in most records, active means well fitted curve in the direction sought with a large enough effect; inconclusive means small, poorly fitted or top-dose-only effect, or another doubt; inactive means no such curve, though single readings can be large; an effect the other way counts as inactive or inconclusive.

CC(C)c1cc(Cn2c3ccccc3c(=O)n2C(C)Cn2cc(-c3ccc(C(C)(C)C)cc3)nn2)on1 (stereo not given)	DT40 TDP1 no CPT 15µM, DT40 TDP1 CPT inconclusive (no result: RORg inh, TDP1 block, Gal4-VP16 FLuc)
CC(=O)C1=C(O)C(=O)N(CC#N)C1c1cccs1 (stereo not given)	none (no result: TDP1 block)
Clc1ccc2nc(CN3CCCCC3)cn2c1	DT40 TDP1 CPT inconclusive
COc1ccc(CC(=O)N2CCc3cc(OC)c(OC)cc3C2COc2ccc(F)cc2)cc1 (stereo not given)	DT40 TDP1 no CPT 16µM, DT40 TDP1 CPT 13µM (no result: RORg inh, Gal4-VP16 FLuc)
O=c1c2ccccc2nc(SCc2ccccc2Cl)n1Cc1ccccc1	none
Cc1cc(F)ccc1NC(=O)CCS(=O)(=O)c1cc2c3c(c1)CCN3C(=O)CC2	none (no result: RORg inh, Gal4-VP16 FLuc)
CCOC(=O)c1cnc2c(C)cc(C)cc2c1NCCc1ccc(OC)c(OC)c1	DT40 TDP1 no CPT 23µM, DT40 TDP1 CPT 21µM (no result: RORg inh, TDP1 block, Gal4-VP16 FLuc)
Cc1ccc(C(=O)CSc2nc3ccccc3c(=O)[nH]2)cc1C	DT40 TDP1 no CPT inconclusive, DT40 TDP1 CPT inconclusive
C=CCOc1ccc(/C=N/NC(C)=O)cc1OCC	none
Cc1cccc(/C(N)=N/OC(=O)COc2ccc(Cl)cc2)c1	DT40 TDP1 no CPT inconclusive, DT40 TDP1 CPT inconclusive
COc1ccccc1Oc1cn[nH]c1-c1ccc(O)cc1O	DT40 TDP1 no CPT 20.6µM (no result: TDP1 block)
CCCCOc1ccc(C(O)C(CN2CCOCC2)c2ccccc2)cc1 (stereo not given)	none
Brc1ccc(Nc2nc(-c3cccnc3)cs2)cc1	none
O=C(/C=C/c1ccc(S(=O)(=O)N2CCOCC2)cc1)Nc1cc(F)ccc1F	DT40 TDP1 no CPT 20.6µM, DT40 TDP1 CPT inconclusive (no result: RORg inh, Gal4-VP16 FLuc)
COCCNC(=O)CSc1nnc(-c2ccc(C)cc2)c(-c2ccc(C)cc2)n1	DT40 TDP1 no CPT inconclusive, DT40 TDP1 CPT 26µM
Oc1ccc(/C=N/n2c(COc3ccccc3)n[nH]c2=S)cc1O	DT40 TDP1 no CPT inconclusive, DT40 TDP1 CPT inconclusive (no result: TDP1 block)
COc1ccc(N(C(=O)C(C)C)S(=O)(=O)c2cccc3cccnc23)cc1	DT40 TDP1 no CPT inconclusive, DT40 TDP1 CPT inconclusive
CCOC(=O)CCC(=O)NNC(=O)c1ccc(NC(=O)c2ccccc2)cc1	DT40 TDP1 no CPT inconclusive, DT40 TDP1 CPT 18µM (no result: TDP1 block)
Cc1ccc(/C=C/c2nc3ccccc3n2S(=O)(=O)c2ccc(Br)cc2)cc1	DT40 TDP1 no CPT 21µM, DT40 TDP1 CPT inconclusive (no result: RORg inh, Gal4-VP16 FLuc)
CCOc1ccc(N(C)S(=O)(=O)c2cc(-c3cc(C)no3)ccc2CC)cc1	DT40 TDP1 no CPT 18.4µM, DT40 TDP1 CPT inconclusive, RORg inh inconclusive
Cc1cc(=O)[nH]c(SCC(=O)c2ccc(C(C)C)cc2)n1	DT40 TDP1 no CPT 18µM, RORg inh 1.1µM, Gal4-VP16 FLuc inconclusive
COc1ccc(C(=O)NC(=S)N2CCN(c3ccccc3OC)CC2)cc1	DT40 TDP1 no CPT inconclusive, DT40 TDP1 CPT inconclusive, RORg inh 2µM, Gal4-VP16 FLuc inconclusive
CN(C)CCn1c2c(c(SCC(=O)Nc3ccc4c(c3)OCCO4)nc1=O)CCC2	none (no result: RORg inh, Gal4-VP16 FLuc)
CCOC(=O)C1CCN(c2c([N+](=O)[O-])c(C(Cl)Cl)nn2-c2ccccc2)CC1	DT40 TDP1 no CPT inconclusive, DT40 TDP1 CPT inconclusive
CCCCn1c(=N)n(CC(O)COc2cccc(C)c2)c2ccccc21 (stereo not given)	DT40 TDP1 no CPT 13µM, DT40 TDP1 CPT 11.6µM, Gal4-VP16 FLuc inconclusive
Cc1ccc(CCNC(=O)c2ccc(CNS(=O)(=O)c3ccc(F)cc3)cc2)cc1	DT40 TDP1 no CPT 6.5µM, DT40 TDP1 CPT 13µM (no result: RORg inh, Gal4-VP16 FLuc)
CCOc1cccc(-c2nnc3sc(C4CCCCC4)nn23)c1	DT40 TDP1 no CPT inconclusive, DT40 TDP1 CPT inconclusive, RORg inh 20µM, Gal4-VP16 FLuc inconclusive
COCCCC1CCN(C(=O)C2CCC(=O)N(C3CCCC3)C2)CC1 (stereo not given)	none
OC(COc1ccccc1)Cn1c2ccccc2c2ccccc21 (stereo not given)	DT40 TDP1 no CPT inconclusive, DT40 TDP1 CPT inconclusive, Gal4-VP16 FLuc inconclusive
CN1CCN(S(=O)(=O)c2ccc(Cl)cc2)CC1	none (no result: TDP1 block)
